Data as given in PubChem BioAssay.
Values joined by “and” are separate entries in the source; they are usually repeats but may differ in a detail not shown here. Equal entries are not always repeated. Some structures have more than one record in an assay (separate samples or runs), and their calls can disagree. Active and inactive are the calls of the source.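 The calls were made as follows, unless noted: active = compounds whose cell count with miR-34 switched on is under 0.7 times the count with it off; inactive = the rest.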

Assays:
[1] = compounds altering viability of human ES cells (AID 493140; call rule not given here;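 also: cells exposed to compounds for four days before counting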); conditions: human embryonic stem cell survival screen; stronger effect = higher value
[2] = viability loss with induced miR-34 in A549 – imaging, A549 dox-inducible miR-34, nuclei and caspase counts, primary screen (AID 1347080); conditions: A549 miR-34 inducible, Hoechst nuclei count, 48 h
[3] = chitosan synthesis blockers in C. neoformans – flow cytometry, Cibacron Brilliant Red staining (AID 1347148; call rule not given here;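 also: compound exposure lasted three days at 37 degrees C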); conditions: Cryptococcus neoformans chitosan, stronger effect = lower value; at 10 µM unless noted
[4] = compounds altering circadian rhythm period length – cell-based, LOPAC library, luminescence reporter (AID 2774; call rule not given here;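 also: values are relative to mean of DMSO wells on each plate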); conditions: circadian reporter cells, at 7 µM, actives lie on both sides
[5] = P. berghei load reduction in hepatocytes – cell-based, HepG2, luciferase luminescence, HepG2 viability, primary screen (AID 624349; in the data active = parasite load remaining mostly below about 12%, no sharp cut-off; inactive = mostly above about 10%;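 also: 100% = mean of DMSO negative control wells on the same plate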); conditions: P. berghei liver stage in HepG2, luciferase luminescence, concentration not given here; parasite load remaining: stronger effect = lower value; viability: measured here: HepG2 viability without parasites
[6] = system: Hepatitis C virus NS3 helicase; experiment: blockers of NS3h binding to ssDNA – biochemical, fluorescence polarization, LOPAC1280 library, primary screen (AID 687035; in the data active = inhibition above about 37%); conditions: Purified HCV NS3 helicase, Cy5-dT15 ssDNA binding fluorescence polarization; stronger effect = higher value; concentration not given here
[7] = compounds altering Cy5-DNA-NS3h complex signal – biochemical, LOPAC1280, artefact control for HCV NS3 helicase inhibitor project (AID 687037; call rule not given here); conditions: Cy5-DNA-NS3h complex fluorescence interference counterscreen
[8] = blockers of cellular phospholipid synthesis – cell-based, LOPAC library, screen 4, primary screen (AID 1347384; call rule not given here); conditions: animal cells, phospholipid biosynthesis inhibition screen; at 10 µM
[9] = MELAS cybrid and Rieske KO viability enhancers – cell-based, MELAS cybrids, Rieske KO mouse fibroblasts, CellTiter-Glo, primary screen (AID 1508586;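 active = mean z-score across replicates of 1.96 or higher in either the MELAS or the Rieske mutant cell line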;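 also: z relative to plate mean and SD of compound and empty wells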); conditions: low glucose
[10] = galactose survival enhancers in mitochondrial complex I cybrids – cell-based, galactose medium, ATP luminescence, primary screen (AID 1645843;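 active = z-score of at least 1.8 in each of two replicates, scored against plate mean and spread of sample wells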;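 also: positive z means more ATP and so rescue of galactose-driven cybrid death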); conditions: complex I mutant cybrid cells, 72 h, stronger effect = higher value
[11] = stronger effect = lower value, cell number ratio, induced over uninduced
[12] = measured here: relative caspase fold change +Dox/-Dox
[13] = measured here: total cells with miR-34 induction, stronger effect = lower value
[14] = measured here: total cells without miR-34 induction
[15] = MELAS cybrid survival, CellTiter-Glo 48 h, stronger effect = higher value
[16] = Rieske KO mouse fibroblast survival, CellTiter-Glo 72 h

Compound | survival [1] | fold change [2, 11] | fold change [2, 12] | cell count [2, 13] | cell count [2, 14] | fold fluorescence [3] | period change [4] | parasite load remaining [5] | viability [5] | inhibition [6] | fluorescence ratio (interference) [7] | outcome [8] | z-score [9, 15] | z-score [9, 16] | z-score [10]
CCCCC/C=C\C/C=C\C/C=C\C/C=C\CCCC(=O)OC(CO)CO | 72.6 (inactive) | 0.947 (inactive) and 1.01 (inactive) | 1.17 and 0.841 | 6380 and 5230 | 6740 and 5180 | 5.06 (inactive) | – | – | – | – | – | – | – | – | –
CCCCC[C@H](O)/C=C/[C@H]1C=CC(=O)[C@@H]1C/C=C\CCCC(=O)O | 122 (inactive) | 0.976 (inactive) and 0.946 (inactive) | 1.27 and 1.82 | 5740 and 5500 | 5880 and 5820 | 4.51 (inactive) | – | – | – | – | – | – | – | – | –
NC(N)=NCc1cccc(I)c1 | 4 (inactive) | 1.1 (inactive) and 0.739 (inactive) | 0.666 and 1.95 | 8720 and 5880 | 7960 | – | 0.01 h (inactive) | 28.4% (inactive) and 43.8% (inactive) | 121% and 78.9% | -5% (inactive) | 0.9 (inactive) | inactive | -0.124 (inactive) | -0.101 | -0.305 (inactive)
CCCCC[C@H](O)/C=C/[C@H]1C(=O)C[C@H](O)[C@@H]1C/C=C\CCCC(=O)O | 96.1 (inactive) | 0.966 (inactive) and 0.979 (inactive) | 1.13 and 1.66 | 6220 and 5740 | 6440 and 5870 | 3.99 (inactive) | – | – | – | – | – | – | – | – | –
CSC(=N)N | – | 1 (inactive) and 0.925 (inactive) | 1.64 and 1.46 | 10600 and 5770 | 10500 and 6230 | – | -0.11 h (inactive) | – | – | -4% (inactive) | 1 (inactive) | inactive | – | – | 0.095 (inactive)
CNCCC(Oc1cccc2ccccc12)c1cccs1 (stereo not drawn) | – | 0.825 (inactive) and 0.844 (inactive) and 0.922 (inactive) | 1.39 and 1.04 and 2.23 | 4830 and 5000 and 7370 | 5860 and 5930 and 7990 | – | – | – | – | – | – | – | -0.107 (inactive) | -1.06 | -1.4 (inactive) and -1.81 (inactive)
CCOC(=O)C(CCc1ccccc1)NC1CCc2ccccc2N(CC(=O)O)C1=O (stereo not drawn) | – | 0.901 (inactive) and 0.923 (inactive) and 1.08 (inactive) | 1.61 and 0.619 and 0.514 | 9200 and 8490 and 8200 | 10200 and 9200 and 7620 | – | – | – | – | – | – | – | 0.349 (inactive) and -0.387 (inactive) | -0.629 and -0.0664 | 0.855 (inactive) and 0.665 (inactive)
O=C(O)C=Cc1ccc(Cn2ccnc2)cc1 | – | 0.955 (inactive) and 0.883 (inactive) and 0.902 (inactive) | 1.3 and 1.43 and 0.779 | 9560 and 7820 and 10000 | 10000 and 8860 and 11100 | – | – | – | – | – | – | – | -0.304 (inactive) and -0.385 (inactive) | 0.761 and 0.973 | 0.575 (inactive)
CC1c2cccc(O)c2C(O)=C2C(=O)[C@]3(O)C(O)=C(C(N)=O)C(=O)C(N(C)C)[C@@H]3C(O)[C@@H]21 (stereo partly drawn) | – | 0.722 (inactive) and 0.743 (inactive) and 0.957 (inactive) | 1.04 and 0.719 and 0.385 | 5360 and 5020 and 8780 | 7420 and 6760 and 9180 | – | – | – | – | – | – | – | 4.12 (active) and 3.16 (active) and -0.469 (inactive) | 5.71 and 4.93 and -0.551 | –
